# In PubChem BioAssay (EPA / NIEHS):
# Some structures have more than one record in an assay (separate samples or runs), and their calls can disagree. The source made the active and inactive calls. The calls were made as follows: active = hit-call score of the fitted dose curve at least 0.9, where 1 is the maximum; inactive = score below 0.9.
# Assay: BSK_KF3CT_SRB: Viability Assessment in the BioMAP Diversity Plus: KF3CT Assay (AID 2283069);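 also: fitted for both signal gain and loss against DMSO baseline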
# Conditions: primary human keratinocytes with fibroblasts
# Procedure: BSK_KF3CT is a cell-based, multiplexed-readout assay that uses keratinocytes and foreskin fibroblasts, a human skin primary cell co-culture, with measurements taken at 24 hours after chemical dosing in a 96-well plate.BSK_KF3CT_SRB is an assay component measured in the BSK_KF3CT assay. It measures 0.1% sulforhodamine related to cell death using Sulforhodamine staining technology.Data from the assay component BSK_KF3CT_SRB was analyzed into 1 assay endpoint. This assay endpoint, BSK_KF3CT_SRB, was analyzed with bidirectional fitting relative to DMSO as the negative control and baseline of activity. Using a type of viability reporter, gain or loss-of-signal activity can be used to understand changes in the signaling. Furthermore, this assay endpoint can be referred to as a primary readout, because this assay has produced multiple assay endpoints where this one serves a signaling function. To generalize the intended target to other relatable targets, this assay endpoint is annotated to the cell morphology intended target family, where the subfamily is cell conformation.
# The levels of cell surface (or secreted, indicated by the prefix "s") biomarker endpoints were measured by ELISA. Overt cytotoxicity to cells in confluent adherent cultures (all systems other than the BT system) was assessed by measuring total protein levels using sulforhodamine B (SRB) staining in parallel cultures at the time of biomarker measurements, indicated as SRB endpoints. For proliferation assays for adherent cell types, individual cell types are cultured at sub-confluence and relative cell numbers quantified by SRB staining at time points optimized for each system (48 h: 3C and CASM3C systems; 72 h: BT and HDF3CGF systems; 96 h: SAg system). SRB was performed by staining cells with 0.1% SRB after fixation with 10% TCA and reading wells at 560 nm.Viability and proliferation of PBMC (T cells) was quantified by Alamar Blue reduction for the SAg and BT systems. For PBMC viability (referred to as PBMC Cytotoxicity within the assay endpoint names), cells were plated (75,000/well in a 96-well plate) and then chemical samples added for 1 h before addition of activators, SEB and TSST-1 (20 ng/mL final concentration each). Cells were incubated for 90 h. Then, Alamar Blue (20 uL/well) (Invitrogen, Cat DAL1100) was added for 6 h, and the plates were read with a fluorescence microplate reader at 546/580 nm (excitation/emission). For PBMC proliferation, cells were plated and activated as above but incubated for only 16 h prior to addition of Alamar Blue. Plates were read after 6 h.
SMILES,outcome,AC50
COc1cccc(O)c1,inactive,–
O=C(c1ccccc1)c1ccccc1,inactive,–
O=C(O)CCC(F)(F)C(F)(F)C(F)(F)C(F)(F)C(F)(F)F,inactive,–
C[C@]12CC[C@@H]3c4ccc(O)cc4CC[C@H]3[C@@H]1C[C@@H](O)[C@@H]2O,inactive,–
CCCCC(CC)C(=O)O (stereo not given),inactive,–
CCCCCCCCCCCCCCCCCC[N+](C)(C)Cc1ccccc1,–,2.62 µM (active)
C=CC(=O)OCCC(F)(F)C(F)(F)C(F)(F)C(F)(F)C(F)(F)C(F)(F)C(F)(F)C(F)(F)F,inactive,–
CS(=O)(=O)c1ccc([C@@H](CC2CCCC2)C(=O)Nc2cnccn2)cc1Cl,inactive,–
Cc1ccc(N=Nc2c(O)ccc3ccccc23)c(C)c1,inactive,–
O=C(CCCN1CCC(O)(c2ccc(Cl)cc2)CC1)c1ccc(F)cc1,inactive,–
CC1=NN(c2ccccc2)C(=O)C1,inactive,–
CCCCCCCCCCCCOS(=O)(=O)O,–,33.7 µM (active)
CCCCCc1ccc(O)cc1,–,12.4 µM (active)
OCC(F)(F)C(F)(F)C(F)(F)C(F)(F)C(F)(F)C(F)(F)C(F)(F)C(F)(F)C(F)(F)C(F)(F)C(F)(F)F,inactive,–
O=C1c2ccc(O)c(O)c2C(=O)c2c(O)ccc(O)c21,inactive,–
O=S(=O)(O)C(F)(F)C(F)(F)C(F)(F)C(F)(F)C(F)(F)C(F)(F)C(F)(F)C(F)(F)C(F)(F)C(F)(F)F,inactive,–
OCCN1CN(CCO)CN(CCO)C1,inactive,–
CCOC(=O)CN[C@@H](C(=O)N1CC[C@H]1C(=O)NCc1ccc(/C(N)=N/O)cc1)C1CCCCC1,inactive,–
CN(Cc1cnc2nc(N)nc(N)c2n1)c1ccc(C(=O)N[C@@H](CCC(=O)O)C(=O)O)cc1,inactive,–
CCCCC(CC)C(=O)OCCOCCOCCOCCOC(=O)C(CC)CCCC (stereo not given),inactive,–

SMILES,outcome,AC50
C=CC(C)(CCC=C(C)C)OC(C)=O (stereo not given),inactive,–
O=C(NO)c1ccccc1,inactive,–
O=C(CC(=O)C(F)(F)C(F)(F)C(F)(F)F)c1cccs1,inactive,–
O=C1NS(=O)(=O)c2ccccc21,inactive,–
C=COC(=O)C(C)(C)CCCCCC,–,34.4 µM (active)
CCCCCCCCCCCC,inactive,–
O=C(O)C(F)(F)OC(F)(F)C(F)(F)OC(F)(F)C(F)(F)OC(F)(F)C(F)(F)C(F)(F)C(F)(F)F,inactive,8.04 µM (active)
CC(=O)Nc1ccc(O)cc1,inactive,–
COC1=CC(=O)C[C@@H](C)[C@]12Oc1c(Cl)c(OC)cc(OC)c1C2=O,inactive,–
O=C(O)CCC(F)(F)C(F)(F)C(F)(F)C(F)(F)C(F)(F)C(F)(F)F,inactive,–
O=P(O)(O)CCC(F)(F)C(F)(F)C(F)(F)C(F)(F)C(F)(F)C(F)(F)F,inactive,–
CN(C)CCOC(c1ccccc1)c1ccccc1,inactive,–
Cc1[nH]nc2c1N=C(c1ccccc1Cl)c1cc([N+](=O)[O-])ccc1N2,inactive,–
CN(CCO)S(=O)(=O)C(F)(F)C(F)(F)C(F)(F)C(F)(F)C(F)(F)C(F)(F)C(F)(F)C(F)(F)F,inactive,–
CCCCC=O,inactive,–
Cc1ccc(C(=O)c2ccccc2)cc1,inactive,–
CN(C)c1ccc(C(=C2C=CC(=[N+](C)C)C=C2)c2ccccc2)cc1,–,0.318 µM (active)
COc1cc(OC)nc(NC(=O)NS(=O)(=O)Nc2ccccc2C(=O)N(C)C)n1,inactive,–
Oc1c(Cl)cc(Cl)cc1Sc1cc(Cl)cc(Cl)c1O,inactive,–
